Measurements as given in the OligoGym collection.

Biological target: PITPNM3
Assay: pooled miR-30 sensor sort-seq; sequence = guide strand
Conditions: shRNA
Note: reference of the scale not given here.

Sequence	sensor-assay potency score (higher = more potent)
TTTGCTGAGACGCTTGCTGCTG	-0.757
TTCTCCTTGATGCTCGTCCAGT	-0.95
TTCAGCAGCAATCACATCATTG	-1.64
TCTTCGTGGATCTCGATGCTTC	-0.715

Biological target: PKD2L1
Assay: as above
Conditions: shRNA

Sequence	sensor-assay potency score (higher = more potent)
TTGTTGAAGCTGATGTACTTGA	-0.253
TTCAAAGATCTCTGAATCCTGA	0.0945
TTCATCTTCAGGCTTCTTGGGT	-0.0602
TAGTAGAAGATGAAGACGCAGA	-0.533
TTGAATATCTTGATCCAGGCGA	0.38
TAGTAATAAGCACTGGAGCTTG	-0.791
TACTTGAATATCTTGATCCAGG	-0.611
TTGACTGTGCGGATTTGCCAGG	-0.754
TTGTTGTACTGTGTCTGCCAGA	-0.963

Biological target: PKIA
Assay: as above
Conditions: shRNA

Sequence	sensor-assay potency score (higher = more potent)
TAGAACTTCGTTGTGCATCTTC	0.489
TCTTGTTGATATCAAGACCTGC	-0.396
TTGTTCTGTAGAACTTCGTTGT	0.279
TTTGTTCTGTAGAACTTCGTTG	0.16
TATTGCATTTCTTCTACCTGTT	0.0658
TTTAACATGATAATGAGCAGGT	0.937
TACAGGAAGAATCATCATCTAG	-0.916
TCATCATCTAGGTCGGAGCTAC	-0.746
TTCAAGGCTAATTCATTGCTGT	0.0225
ATCTTCTTCACCTTCTGTCTTG	-0.736
TTTACTGGGTGAACACTTGAGC	-0.0975
TAACATGATAATGAGCAGGTTC	0.186

Biological target: PKIG
Assay: as above
Conditions: shRNA

Sequence	sensor-assay potency score (higher = more potent)
TTCCTCACGCTCACAGCCTCTG	-0.203
TTGCCAGCTTCCTTGTCTGGGG	-0.658
TGTCCGGTCACAGGAGATGAAG	-2.03
TCAGGGACCGCATTCCGACGGC	-0.897
TAGGTGTCACTTATCCTGGTGG	-0.436
TTGATTGTCAGCTCTCTCCATA	-0.293
TCACAGCCTCTGAGTCTCCCTG	-1.09
TCGAGTGCCAGCTCGCCCATGT	-1.07
TAACATCTTGTGGTTACAGTGT	-0.118
TGGGGCGCTTCCCTCCACCTGT	-1.57
ATGTCAGGGACCGCATTCCGAC	-1.85
TTACAGTGTCTTGAAAGTGTAC	-0.626

Biological target: PKLR
Assay: as above
Conditions: shRNA

Sequence	sensor-assay potency score (higher = more potent)
AATCATCATCTTCTGAGCCAGG	-0.988
ATGGACTTTGCTAAGTCTCTTT	-0.987
TTGCTGATGATCTTGATGCCGT	-0.495
